# Compound activity deposited in PubChem by National Center for Advancing Translational Sciences (NCATS).
# A selection: hits, their analogues and other compounds. The true share with any hit is near 19%.
# HepG2 viability – qHTS for Inhibitors of TGF-b: Cytotox Counterscreen. HepG2 CAGA-GFP viability, ATP luminescence, 18 h. Potency, µM (titrated, usually from 46.1 µM), without a hit: top-dose activity change, negative = cytotoxicity, hits mostly cytotoxic. 410,000 compounds, 0.76% hits; also: potency is read from the fitted curve at half-maximal effect
#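 HepG2 CAGA-GFP cells (1000/well, DMEM with 1% FBS) received compound, then TGF-beta at 500 pg/mL final, and were incubated 18 hours at 37 degrees C. Viability was read by CellTiter-Glo luminescence. Media-only wells were set as complete cell-killing and DMSO as no toxicity.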
# IL-1B inflam inh – qHTS for Inhibitors of Inflammasome Signaling: IL-1-beta AlphaLISA Primary Screen; THP-1 LPS/ATP IL-1B secretion, AlphaLISA, 16 h; hits give low values; activity change, % at 57.5 µM; 360,000 compounds, 4.7% hits; AID 743279, 2014; in the data active = activity change below about -50%; inconclusive = mostly about -30% to -49%; also: % is scaled to controls: 0 for no effect and ±100 for the full control effect
#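 THP-1 cells pretreated 1 hr with compounds (up to 57.5 uM final), then stimulated with LPS (250 ng/mL final) plus ATP (1.25 mM final); secreted IL-1B measured by AlphaLISA after 16 hr, decreased signal indicating inhibition.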
# TDP1 cell CPT – qHTS for Inhibitors of human tyrosyl-DNA phosphodiesterase 1 (TDP1): qHTS in cells in presence of CPT; chicken DT40 Tdp1-/-;hTDP1 cells + 20 nM CPT, ATP luminescence, 48 h; Potency, µM (highest dose often 46.2 µM), without a hit: top-dose activity change, negative = growth inhibition, usual class: inhibitors; 420,000 compounds, 12% hits; AID 686979, 2013; also: potency is read from the fitted curve at half-maximal effect; % is scaled to controls: 0 for no effect and ±100 for the full control effect; nearly all actives have a fitted effect of over 55% in size
#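 Chicken DT40 Tdp1-/- cells complemented with human TDP1, 400 cells/well, exposed to compounds plus 20 nM camptothecin for at least 48 h at 37 C; viability read as ATP content by CellTiter-Glo luminescence.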
# S-ASM inh – Inhibitors of Secretory Acid Sphingomyelinase (S-ASM): qHTS; Sphingomyelin phosphodiesterase (Homo sapiens), P17405; placental ASM, HMU-PC fluorogenic substrate, 60 min; Potency, µM (titrated, usually from 57.5 µM), for the others: top-dose activity change, negative = inhibition, hits mostly inhibitors; 340,000 compounds, 0.006% hits; also: potency is read from the fitted curve at half-maximal effect
# Target sequence (P17405 47-631 limits assumed): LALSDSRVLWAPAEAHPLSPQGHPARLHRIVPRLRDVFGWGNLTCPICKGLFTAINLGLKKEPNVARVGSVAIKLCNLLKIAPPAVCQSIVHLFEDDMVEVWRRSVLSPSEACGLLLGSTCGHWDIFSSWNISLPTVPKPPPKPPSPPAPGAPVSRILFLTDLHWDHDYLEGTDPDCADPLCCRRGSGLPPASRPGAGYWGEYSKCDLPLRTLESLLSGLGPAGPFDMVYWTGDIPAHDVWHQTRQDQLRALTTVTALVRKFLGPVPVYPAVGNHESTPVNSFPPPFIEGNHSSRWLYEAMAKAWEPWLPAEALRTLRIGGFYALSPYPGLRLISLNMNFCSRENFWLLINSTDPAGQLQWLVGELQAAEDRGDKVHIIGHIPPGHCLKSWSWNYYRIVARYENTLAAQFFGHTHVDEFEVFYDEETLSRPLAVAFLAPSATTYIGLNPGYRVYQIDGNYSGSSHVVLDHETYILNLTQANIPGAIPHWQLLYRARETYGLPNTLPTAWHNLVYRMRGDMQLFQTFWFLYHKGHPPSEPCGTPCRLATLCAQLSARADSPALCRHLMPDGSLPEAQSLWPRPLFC
#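 Fluorogenic HMU-PC substrate (9 uM final) is turned over by placental ASM in 60 min at 37 C after a 10 min compound preincubation. Reaction ended by alkaline stop (pH 10), with fluorescence read at 386/447 nm.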
# TGFb inhibitor – qHTS for Inhibitors of TGF-b; Potency, µM (doses to about 46.1 µM), inactives show at the top dose activity, negative = inhibition, hits mostly inhibitors; AID 588855, 2011; 410,000 compounds, 1.2% hits; HepG2 CAGA-GFP TGF-b/SMAD3 reporter, GFP fluorescence, 18 h; TGF-beta stimulated, 500 pg/mL final; also: potency is read from the fitted curve at half-maximal effect; % is scaled to controls: 0 for no effect and ±100 for the full control effect; nearly all actives have a fitted effect of over 65% in size
#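 Per well, imaged GFP fluorescence of HEPG2 CAGA-GFP cells gives the signal; cells get compound, then TGF-beta (500 pg/mL final), 18 h at 37 degrees C; %Activity versus -TGF-beta and +DMSO controls.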
# DT40 TDP1 no CPT – qHTS for Inhibitors of human tyrosyl-DNA phosphodiesterase 1 (TDP1): qHTS in cells in absence of CPT; DT40 Tdp1-/- hTDP1 cells, no CPT, ATP luminescence, 48 h; Potency, µM (series often up to 46.2 µM), inactives show top-dose activity change, negative = growth inhibition, most hits filed as inhibitors; 420,000 compounds, 15% hits; AID 686978, 2013; also: potency is read from the fitted curve at half-maximal effect; % is scaled to controls: 0 for no effect and ±100 for the full control effect; nearly all actives have a fitted effect of over 55% in size
#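 Chicken DT40 Tdp1-/- cells stably complemented with human TDP1 were seeded at 400 cells/well with DMSO in place of 20 nM camptothecin. After compound pinning, cells grew at least 48 hr at 37 °C; viability read by CellTiter-Glo luminescence.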
# Active calls of the source: *; i = inactive; ? = inconclusive; / = no result shown; ! = repeats disagree. Unless noted, calls follow the shape of the dose curve; as a rule, active = well fitted curve in the direction sought with a large enough effect; inconclusive = small, poorly fitted or top-dose-only effect, or another doubt; inactive = no such curve, though single readings can be large; an effect the other way counts as inactive or inconclusive.
SMILES,HepG2 viability,IL-1B inflam inh,TDP1 cell CPT,S-ASM inh,TGFb inhibitor,DT40 TDP1 no CPT
C=CCn1c(SCc2nc3cc(C(=O)OC)ccc3c(=O)[nH]2)nc2sc(CC)cc2c1=O,-1%,5,?,0%,3%,18µM*
COc1cc(NC(=O)c2ccc(F)cc2)c(OC)cc1NC(=O)CN1CCCCC1,-16%,-68*,?,-2%,5%,16µM*
COc1cc(NS(=O)(=O)c2ccc(-c3cc(C)no3)cc2)cc(OC)c1,-31%,/,1.8µM*,/,?,2.1µM*
Oc1ccc(C[C@@H](CN2CCC[C@@H]2CN2C(=S)NC[C@@H]2Cc2ccccc2)N2C[C@H](Cc3ccccc3)N(CCc3ccccc3)C2=S)cc1,-51%,-17,16µM*,/,-6%,18µM*
COc1ccc(NC(=O)CSc2ccc(NC(C)=O)cc2)cc1S(=O)(=O)N1CCCCC1,2%,-3,2%,1%,4%,?
CC(C)CCNC(=O)C1CCC(CNS(=O)(=O)c2cccc3nsnc23)CC1 (stereo unspecified),-10%,-1,?,3%,-19%,?
COc1ccc(CCNc2ccc(S(=O)(=O)N3CCCC3)cc2[N+](=O)[O-])cc1,-37%,-22,15µM*,-4%,-9%,?
CC12CCC(=O)C=C1CCC1C2C(=O)CC2(C)C1CC[C@]2(O)C(=O)CO (stereo partly specified),-7%,-28,-13%,6%,-10%,-12%
OCc1ccnc2c(O)cccc12,-13%,15,?,-1%,?,?
Cc1nn(C)cc1S(=O)(=O)N1CCN(Cc2ccc(F)cc2Cl)CC1,36%,24,1%,4%,66%,-10%
O=C(O)c1ccc(N2C(=O)/C(=C/C=C/c3ccccc3)SC2=S)cc1,-5%,-5,13%,-1%,-12%,4%
NC(=O)c1c(NC(=O)CN2CCCC2)sc2c1CCCC2,6%,-3,9.2µM*,0%,?,16µM*
O=C(CN1C(=O)NC2(CCCc3ccccc32)C1=O)Nc1cccc(S(=O)(=O)N2CCCCC2)c1 (stereo unspecified),-2%,-2,?,-1%,?,16µM*
COc1ccccc1-c1nccc(NCc2cccc(C)c2)n1,/,/,16µM*,/,/,10µM*
Cc1ccccc1C(=O)N1CCN(c2ccc([N+](=O)[O-])c(NCc3ccco3)c2)CC1,-33%,-11,?,-25%,-13%,?
COc1cc(-c2cc(NC=O)c3ncc(-c4ccc(F)cc4)n3c2)cc(OC)c1OC,-17%,-24,?,/,26%,?
COc1ccc(C2/C=C\CN(C(=O)c3ccccc3)[C@H](Cc3ccccc3)C(=O)N2Cc2ccc(F)cc2)cc1 (stereo partly specified),3%,4,21µM*,-1%,-25%,15µM*
CCn1c2ccccc2c2cc(CN3CCOc4ccc(C(O)c5cccnc5)cc4C3)ccc21 (stereo unspecified),/,/,?,/,/,26µM*
O=C(C[C@H]1C=C[C@@H](NC(=O)c2ccncc2)[C@@H](CO)O1)NCC1CC1,/,3,-3%,/,/,6%
COC(=O)c1ccc(Cn2c(C)c(C(=O)NCc3ccco3)sc2=O)o1,-2%,-56*,-22%,/,14%,-30%
N#C/C(=C\c1ccccc1OCc1ccc(C(=O)O)cc1)C(=O)Nc1ccc(O)cc1,6%,?,2%,-4%,4%,-15%
Cc1cc(C)nc(/N=C(\N)Nc2ccc(S(N)(=O)=O)cc2)n1,-2%,34,-30%,0%,3%,?
Cc1nc(C(=O)N(Cc2cc3ccc(F)cc3nc2N2CCC(O)CC2)CC2CCCO2)cs1 (stereo unspecified),/,/,-11%,/,/,-25%
CC(C)c1cccc(-c2csc(C(C)(O)c3ccc(F)c(F)c3)n2)c1 (stereo unspecified),20µM*,?,?,/,?,?
Cc1cc(CCNC=O)c(C)c2c1sc1ccccc12,8%,?,2%,-3%,15%,0%
SMILES,HepG2 viability,IL-1B inflam inh,TDP1 cell CPT,S-ASM inh,TGFb inhibitor,DT40 TDP1 no CPT
CCCn1c(SCC(=O)N2c3ccccc3CC2C)nnc1-c1ccco1 (stereo unspecified),-16%,-14,21µM*,5%,-9%,?
COc1c(Cl)cc(Cl)cc1CNCCSc1nnnn1C,-9%,/,4%,/,-4%,-14%
CCN(c1ccccc1)S(=O)(=O)c1ccc(C(=O)NCCc2ccc(S(N)(=O)=O)cc2)cc1,3%,18,23µM*,-2%,31%,?
CCOc1ccccc1NC(=O)COC(=O)C1CCC(=O)N1 (stereo unspecified),8%,23,3%,0%,14%,-11%
COC(=O)[C@@]1(Cc2ccc(F)cc2)[C@H]2c3cc(C(=O)N(C)C)n(CCc4ccc(OC)c(Br)c4)c3C[C@H]2CN1C(=O)c1ccccc1,-17%,0,10µM*,6%,?,9.2µM*
CC(=O)N(c1ccc2oc(=O)sc2c1)S(=O)(=O)c1cccc2cccnc12,0%,1,?,-3%,4%,?
O=C(NN=Cc1cccc(O)c1O)c1ccccc1,-43%,134,2.6µM*,/,-15%,4.6µM*
CCn1c(SCc2ccc(F)cc2)nnc1C1CCN(S(=O)(=O)c2ccc(OC)cc2)CC1,-1%,-23,?,-1%,3%,16µM*
O=S(=O)(c1ccc(Cl)cc1)c1nc(-c2ccco2)oc1SCc1ccccc1F,-1%,/,23µM*,/,-11%,16µM*
O=[N+]([O-])c1ccc(Cl)c(CN2CCN(c3ncccn3)CC2)c1,10%,-17,-1%,-2%,-13%,-19%
COCCCNC(=O)c1c(NC(=O)Cc2coc3c(C)c(C)ccc23)sc2c1CCCC2,-81%,/,16µM*,/,2%,16µM*
CC(C)(C)c1ccc(C(=O)CSc2nc3ccccc3c(=O)[nH]2)cc1,-1%,27,2.8µM*,-1%,-7%,2.8µM*
CC(C)c1c(C(=O)NCc2ccccn2)cnn1-c1nccc(-c2ccccc2F)n1,/,/,?,/,/,-25%
O=C(CSc1nnc(CNC(=O)c2ccccc2)o1)Nc1nccs1,-11%,i,-25%,3%,-10%,?
CCOC(=O)c1cnc(SC2CC(=O)N(c3ccc(C)cc3)C2=O)nc1N (stereo unspecified),12%,0,3.3µM*,-1%,-9%,4.1µM*
COc1cc(C(=O)Oc2cccc(Nc3ncnc4ccccc34)c2)cc(OC)c1OC,-23%,-95*,23µM*,-26%,?,16µM*
CC(C)(C)N(Cc1ccccc1)C(=O)COC(=O)c1ccc(S(=O)(=O)N2CCOCC2)cc1,6%,14,?,-1%,-1%,-6%
